Experiment [1] in a line: Nuclear factor erythroid 2-related factor 2/antioxidant responsive element (Nrf2/ARE) small molecule agonists: qHTS cell viability counter screen in human keratinocytes (AID 1919968; active means well fitted curve in the direction sought with a large enough effect in the repeat runs; an effect the other way counts as inactive or inconclusive; further: nearly all actives have a fitted effect of over 55% in size). In outline: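 Cells of the KeratinoSens line were plated at 1,500 per well and left for 5 h before compound transfer from DMSO stocks. After a 23 h incubation (37 C, 5% CO2), CellTiter-Fluor was added. Signal was taken as fluorescence intensity 1 h later.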
A general note: In qHTS, concentration-response curves come from the screen itself.

Experiment [2] can be described thus: Nuclear factor erythroid 2-related factor 2/antioxidant responsive element (Nrf2/ARE) small molecule agonists: luciferase reporter gene qHTS assay in human keratinocytes (AID 1919969; further: nearly all actives have a fitted effect of over 35% in size). (In general: Reporter assays use an easily measured gene product as a stand-in for the process of interest.)
Experiment [3] addresses Gonadotropin-releasing hormone receptor (Homo sapiens) (UniProt P30968). The experiment in a line: Human gonadotropin-releasing hormone receptor (GnRHR) small molecule agonists, calcium flux assay in GnRHR-HEK293 cells (AID 1920063). Further: nearly all actives have a fitted effect of over 35% in size. The gist of the method:
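Compounds dissolved in DMSO are pin-transferred onto dye-loaded GnRHR-HEK293 cells, which were seeded 18 h before at 37 C/5% CO2. Calcium signal is read as fluorescence intensity at 1 s intervals for 3 min.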
Background: Calcium assays in cells follow changes in intracellular calcium, usually with a dye or a luminescent sensor.

The target in experiment [4] is KiSS-1 receptor (Homo sapiens) (UniProt Q969F8). The experiment in a line: Human kisspeptin (KISS1R) small molecule agonists, calcium flux assay in KISS1R-HEK293 cells (AID 1920064; active means well fitted curve in the direction sought with a large enough effect in the repeat runs; an effect the other way counts as inactive or inconclusive). In outline: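 Cell line: HEK293, stable human KISS1R. Dye loading 1 h at 37 C after 18 h culture. Read: kinetic fluorescence, 480/540 nm, 3 min at 1 s intervals.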
KiSS-1 receptor (Homo sapiens), sequence (Q969F8 whole entry, looked up): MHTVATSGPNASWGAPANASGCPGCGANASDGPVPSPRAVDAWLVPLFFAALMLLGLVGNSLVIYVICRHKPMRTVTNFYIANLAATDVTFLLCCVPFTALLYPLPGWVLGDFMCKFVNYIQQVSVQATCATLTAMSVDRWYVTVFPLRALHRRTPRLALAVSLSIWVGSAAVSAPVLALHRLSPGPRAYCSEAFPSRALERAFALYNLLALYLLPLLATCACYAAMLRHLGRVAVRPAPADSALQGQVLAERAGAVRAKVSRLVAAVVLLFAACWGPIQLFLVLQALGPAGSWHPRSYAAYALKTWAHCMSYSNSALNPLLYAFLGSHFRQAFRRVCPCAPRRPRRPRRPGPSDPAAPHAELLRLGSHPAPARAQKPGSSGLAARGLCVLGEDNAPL
Experiment [5] can be described thus: G protein-coupled receptor (GPCR) small molecule agonists, calcium flux assay: HEK293 wild type cell line counter screen (AID 1920065). In outline:
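Tox21 10K compounds, 15 concentrations each in triplicate, pin-transferred in DMSO onto dye-loaded cells; kinetic read at 480/540 nm for 3 min, 1 s intervals.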

Experiment [6] can be described thus: p53 small molecule agonists, cell-based qHTS assay with rat liver microsomes: qHTS cell viability counter screen (AID 1963580). Further: nearly all actives have a fitted effect of over 45% in size. The gist of the method: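 Luminescent ATP readout (CellTiter-Glo, 30 min at room temperature) reports viability of p53RE-bla HCT-116 cells after 16 h at 37 C with test compounds under metabolic activation by rat liver microsomes and NADPH at 0.5 mg/mL final each.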

A short description of experiment [7]: p53 small molecule agonists, cell-based qHTS assay: qHTS cell viability counter screen (AID 1963581). Further: nearly all actives have a fitted effect of over 45% in size. Further: potency means the concentration at half of the fitted maximal effect. In outline:
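ATP content measured by luminescence in HCT-116 p53RE-bla cells treated 16 h at 37 C, same wells as the reporter screen.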

The nature of experiment [8]: p53 small molecule agonists, cell-based qHTS assay (AID 1963582; active means well fitted activation curve with a large enough effect in the signal ratio in the repeat runs, not every such curve was filed as active; the % refers to the signal ratio). The gist of the method:
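16 h compound exposure (37 C) of p53 response element–bla cells, preceded by 5 h recovery at 37 C/5% CO2; read-out via LiveBLAzer B/G FRET substrate, 2 h RT, fluorescence intensity.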

Experiment [9] is described as follows: cAMP Responsive Elements (CRE) small molecule agonists, cell-based qHTS assay (AID 1963590). In outline:
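HEK 293T cells stably bearing CRE-bla were plated at 2,000 cells per well and rested 18 h. Compounds, positive controls or DMSO were added for 3 h at 37 C. LiveBLAzer B/G substrate was then loaded for 2 h at room temperature.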

Experiment [10] is described as follows: cAMP Responsive Elements (CRE) small molecule antagonists, cell-based qHTS assay (AID 1963591; active means well fitted inhibition curve with a large enough effect in the signal ratio in the repeat runs, not every such curve was filed as active; the % refers to the signal ratio; further: potency means the concentration at half of the fitted maximal effect). In outline: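 First, CRE-bla HEK293T cells settled 18 h at 37 C. Next, compound and 0.25 uM final NKH477 were applied for 3 h. Last, LiveBLAzer B/G substrate was loaded for 2 h at room temperature.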
Experiment [11] has as its target Beta-2 adrenergic receptor (Homo sapiens) (UniProt P07550). The experiment in a line: Adrenergic beta2 receptor (ADRB2) small molecule agonists, cell-based qHTS assay (AID 1963593).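 Further: CHO cells stably overexpressing human ADRB2.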 In outline:
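CHO cells stably over-expressing ADRB2 were plated overnight at 37C, then dosed with compounds plus a stimulation mix containing 100uM IBMX and 25uM Ro-20-1724 for 0.5hr at room temperature. cAMP was measured by HTRF competition, 1hr.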

The target in experiment [12] is D(2) dopamine receptor (Homo sapiens) (UniProt P14416). The experiment in a line: Dopamine D2 receptor (DRD2) small molecule agonists, cell-based qHTS assay (AID 1963594). Further: nearly all actives have a fitted effect of over 35% in size. Further: potency means the concentration at half of the fitted maximal effect. The gist of the method:
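HEK293 cells stably expressing DRD2 were cultured 24 h at 37 C, then given Ro20-1724 (0.1 mM final) and compounds for 10 min at room temperature. NKH477 (200nM) was then added for 30 min. cAMP was read by HTRF.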

Experiment [13] is described as follows: p53 small molecule agonists, cell-based qHTS assay with human liver microsomes: qHTS cell viability counter screen (AID 1963579). Further: nearly all actives have a fitted effect of over 45% in size. The gist of the method:
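p53RE-bla cells (4,000/well) were pre-incubated 5 h at 37 C, then given compounds in DMSO plus human liver microsomes (0.5 mg/mL final) and NADPH (0.5 mg/mL final) for 16 h at 37 C. Viability was read by CellTiter-Glo luminescence.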

Experiment [14] has as its target 5-hydroxytryptamine receptor 2A (Homo sapiens) (UniProt P28223). The experiment in a line: 5-hydroxytryptamine receptor 2A (HTR2A) small molecule antagonists, cell-based qHTS assay (AID 1963586). Further: nearly all actives have a fitted effect of over 45% in size. In outline:
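CHO cells stably expressing human HTR2A were plated for 18 h at 37 C, then loaded with calcium dye for 1 h. Compounds were preincubated 5 min at room temperature before DOI (4 nM solution) was added. Kinetic fluorescence was read for 3 min.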

Experiment [15] has the same target. Nature of the experiment: 5-hydroxytryptamine receptor 2A (HTR2A) small molecule agonists, cell-based qHTS assay (AID 1963587). Further: nearly all actives have a fitted effect of over 30% in size. The gist of the method:
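HTR2A-CHO cells, plated 18 h at 37 C/5% CO2, dye-loaded 1 h at 37 C; compounds in DMSO added by pin tool (agonist mode). Intracellular calcium flux read as kinetic fluorescence on FDSS over 2 min at 1 s intervals.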

In experiment [16] the target is Muscarinic acetylcholine receptor M1 (Homo sapiens) (UniProt P11229). Nature of the experiment: Cholinergic receptor muscarinic 1 (CHRM1) small molecule antagonists, cell-based qHTS assay (AID 1963588). Further: nearly all actives have a fitted effect of over 40% in size. In outline: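 Compounds were tested at 15 concentrations in three independent runs. Dye-loaded CHRM1-CHO cells were exposed 5 min at room temperature before stimulation by acetylcholine added at 50nM. Intracellular calcium was read kinetically on FDSS for 3 min.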
Muscarinic acetylcholine receptor M1 (Homo sapiens), sequence (P11229 whole entry, looked up): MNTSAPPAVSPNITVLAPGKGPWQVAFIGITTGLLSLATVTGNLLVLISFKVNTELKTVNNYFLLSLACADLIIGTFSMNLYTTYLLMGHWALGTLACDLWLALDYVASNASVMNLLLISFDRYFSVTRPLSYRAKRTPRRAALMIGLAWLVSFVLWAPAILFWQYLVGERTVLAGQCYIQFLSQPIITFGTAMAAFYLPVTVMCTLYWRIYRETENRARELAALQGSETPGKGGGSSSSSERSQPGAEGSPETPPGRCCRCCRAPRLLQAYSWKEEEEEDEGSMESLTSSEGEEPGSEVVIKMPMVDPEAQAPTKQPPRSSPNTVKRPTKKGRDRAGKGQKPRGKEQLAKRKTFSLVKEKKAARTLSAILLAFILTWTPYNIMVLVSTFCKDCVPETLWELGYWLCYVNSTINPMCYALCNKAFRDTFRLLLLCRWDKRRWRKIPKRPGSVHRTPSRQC

Experiment [17] addresses Beta-2 adrenergic receptor (Homo sapiens) (UniProt P07550). Nature of the experiment: Adrenergic beta2 receptor (ADRB2) small molecule antagonists, cell-based qHTS assay (AID 1963592). Further: series mostly up to about 92 µM; nearly all actives have a fitted effect of over 50% in size. In outline:
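Assay format: CHO-ADRB2 cells, 18-20hr seeding at 37C/5% CO2, then compound plus 1nM isoproterenol agonist mix for 0.5hr RT. Homogeneous time-resolved fluorescence cAMP detection after 1hr, expressed as 665/615 nm ratio.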

For experiment [18], the target named is D(2) dopamine receptor (Homo sapiens) (UniProt P14416). Nature of the experiment: Dopamine D2 receptor (DRD2) small molecule antagonists, cell-based qHTS assay (AID 1963595; active means well fitted inhibition curve with a large enough effect in the signal ratio in the repeat runs, with a control signal flat; the % refers to the signal ratio). The gist of the method: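 Readout: HTRF cAMP, cAMP-d2 competing with cellular cAMP for anti-cAMP cryptate, read after 1 h. Cells: DRD2-HEK293. Conditions: 0.1 mM Ro20-1724, 12 nM quinpirole, 200 nM NKH477, 30 min RT.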
D(2) dopamine receptor (Homo sapiens), sequence (P14416 whole entry, looked up): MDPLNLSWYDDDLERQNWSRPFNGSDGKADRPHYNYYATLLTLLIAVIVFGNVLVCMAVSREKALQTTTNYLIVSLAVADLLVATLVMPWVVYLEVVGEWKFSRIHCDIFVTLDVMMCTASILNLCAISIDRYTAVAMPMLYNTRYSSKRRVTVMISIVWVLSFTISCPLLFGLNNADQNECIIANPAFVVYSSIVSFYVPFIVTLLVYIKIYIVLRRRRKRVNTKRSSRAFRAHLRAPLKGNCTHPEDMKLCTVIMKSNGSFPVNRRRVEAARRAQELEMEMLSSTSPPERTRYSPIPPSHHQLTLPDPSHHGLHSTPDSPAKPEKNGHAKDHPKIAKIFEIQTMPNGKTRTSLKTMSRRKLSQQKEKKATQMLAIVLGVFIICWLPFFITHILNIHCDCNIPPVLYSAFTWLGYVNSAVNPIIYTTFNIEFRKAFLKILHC

Experiment [19] concerns the target Muscarinic acetylcholine receptor M1 (Homo sapiens) (UniProt P11229). The experiment in a line: Cholinergic receptor muscarinic 1 (CHRM1) small molecule agonists, cell-based qHTS assay (AID 1963589). Further: nearly all actives have a fitted effect of over 35% in size. Further: potency means the concentration at half of the fitted maximal effect. In outline: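 Homogeneous fluorescence calcium flux, agonist mode. Human M1-expressing CHO cells; compound dosed at 15 concentrations, three independent runs; signal sampled every 1 sec.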

Several values for one entry are separate records, joined by “and”; a condition that tells them apart may be missing. Equal entries are not always repeated. Records with an inconclusive call do not appear. Some compounds were tested as several samples or in several runs, with calls that do not always agree. Activity calls are given as the source filed them. Unless noted, the call rests on the fitted dose curve.

5-hydroxytryptamine receptor 2A (Homo sapiens), sequence (P28223 whole entry, looked up): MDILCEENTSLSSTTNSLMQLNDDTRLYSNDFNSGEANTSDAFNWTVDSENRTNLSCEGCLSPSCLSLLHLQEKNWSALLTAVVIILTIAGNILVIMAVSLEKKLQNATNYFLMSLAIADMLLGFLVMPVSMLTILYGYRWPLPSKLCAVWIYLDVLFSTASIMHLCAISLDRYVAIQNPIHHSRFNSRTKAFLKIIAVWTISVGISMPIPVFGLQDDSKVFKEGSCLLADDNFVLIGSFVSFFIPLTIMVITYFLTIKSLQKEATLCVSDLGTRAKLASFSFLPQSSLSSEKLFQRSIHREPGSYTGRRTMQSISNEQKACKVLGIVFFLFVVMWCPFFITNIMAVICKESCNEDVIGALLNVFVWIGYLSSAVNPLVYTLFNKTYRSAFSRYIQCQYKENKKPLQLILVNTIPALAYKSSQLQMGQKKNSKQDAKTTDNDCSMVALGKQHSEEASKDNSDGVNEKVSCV
Gonadotropin-releasing hormone receptor (Homo sapiens), sequence (P30968 whole entry, looked up): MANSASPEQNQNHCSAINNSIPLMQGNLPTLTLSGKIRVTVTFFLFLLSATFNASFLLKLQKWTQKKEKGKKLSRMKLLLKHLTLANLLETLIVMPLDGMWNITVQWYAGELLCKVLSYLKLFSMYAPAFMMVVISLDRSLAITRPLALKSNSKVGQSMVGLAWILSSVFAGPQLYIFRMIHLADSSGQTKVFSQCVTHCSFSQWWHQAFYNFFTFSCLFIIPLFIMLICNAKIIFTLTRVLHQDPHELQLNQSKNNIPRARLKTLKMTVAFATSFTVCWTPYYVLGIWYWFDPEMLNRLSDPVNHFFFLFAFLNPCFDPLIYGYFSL
Beta-2 adrenergic receptor (Homo sapiens), sequence (P07550 whole entry, looked up): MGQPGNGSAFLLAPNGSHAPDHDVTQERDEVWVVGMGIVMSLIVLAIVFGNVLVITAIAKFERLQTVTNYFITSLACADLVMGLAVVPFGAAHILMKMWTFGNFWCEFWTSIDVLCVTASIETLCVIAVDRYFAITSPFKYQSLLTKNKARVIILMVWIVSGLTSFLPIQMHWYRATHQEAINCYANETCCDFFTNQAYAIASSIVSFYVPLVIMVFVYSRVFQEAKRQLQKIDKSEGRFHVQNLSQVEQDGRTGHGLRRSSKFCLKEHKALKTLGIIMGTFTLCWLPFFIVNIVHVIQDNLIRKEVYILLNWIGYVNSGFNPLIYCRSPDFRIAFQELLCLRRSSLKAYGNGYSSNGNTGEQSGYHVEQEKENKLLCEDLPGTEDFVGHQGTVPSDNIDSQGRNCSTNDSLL

Regarding `CN1C[C@H](C(=O)N[C@]2(C)O[C@@]3(O)[C@@H]4CCCN4C(=O)[C@H](Cc4ccccc4)N3C2=O)C=C2c3cccc4[nH]cc(c34)C[C@H]21`, the Potency entry in [1], in [2], in experiment [3], in experiment [4], in experiment [5] and in experiment [6] was “inactive” in each case. The Potency result in [8], in [9] and in experiment [11] was “inactive” each time. Also, the Potency in [7] was 1.45 µM (active) and inactive; in [10], 48.8 µM (active); in experiment [12], 1.23 µM (active).
On to `COP(=S)(OC)Oc1ccc(S(=O)(=O)N(C)C)cc1`, for which the Potency result in experiment [1], in experiment [2], in experiment [3], in experiment [4], in experiment [5] and in experiment [13] was “inactive” throughout. In addition, the Potency entry in experiment [6], in experiment [7], in [8], in experiment [14], in [15] and in experiment [16] was “inactive” throughout. The Potency result in experiment [9], in experiment [10], in experiment [17], in experiment [12] and in [18] was “inactive” each time.
Turning to `COc1c(C(C)(C)C)cc([N+](=O)[O-])c(C)c1[N+](=O)[O-]`, the Potency entry in experiment [1], in experiment [2], in [3], in experiment [4], in experiment [5] and in experiment [13] was “inactive” each time. The Potency result in [6], in experiment [7], in experiment [8], in experiment [14], in experiment [15] and in [16] was “inactive” each time. Further, the Potency entry in experiment [19], in [17], in experiment [11] and in experiment [12] was “inactive” throughout.
For `COc1ccc(C(CN(C)C)C2(O)CCCCC2)cc1` (centres undefined), the Potency result in experiment [1], in experiment [2], in [3], in experiment [4], in [5] and in experiment [13] was “inactive” in each case. Further, the Potency entry in [6], in [7], in [8], in experiment [9], in experiment [10] and in experiment [17] was “inactive” each time. Also, the Potency result in [11] and in experiment [12] was “inactive” throughout.
For `O=c1[nH]c(=O)n(Cl)c(=O)n1Cl`, the Potency entry in experiment [1], in experiment [2], in experiment [3], in [4], in [5] and in experiment [13] was “inactive” each time. Moreover, the Potency entry in [6], in [7], in experiment [14], in experiment [15], in experiment [16] and in experiment [19] was “inactive” each time. Moreover, the Potency entry in [9], in [10], in [17], in experiment [12] and in experiment [18] was “inactive” throughout.
As to `C=CCc1ccc(OC)cc1`, the Potency result in [1], in experiment [2], in experiment [3], in experiment [4], in experiment [5] and in [13] was “inactive” in each case. The Potency entry in experiment [6], in [7], in experiment [14], in [15], in experiment [16] and in experiment [19] was “inactive” in each case. Besides, the Potency entry in [9], in [10], in [17], in experiment [12] and in [18] was “inactive” in each case.
Take `CCOP(=S)(OCC)SCSC(C)(C)C`: the Potency entry in [1], in experiment [2], in experiment [3], in experiment [4], in experiment [5] and in [13] was “inactive” each time. Also, the Potency entry in experiment [6], in experiment [7], in experiment [8], in [14], in [15] and in [16] was “inactive” throughout. In addition, the Potency result in experiment [19], in experiment [9], in [10], in experiment [17], in experiment [12] and in experiment [18] was “inactive” in each case.
As to `C[N+](C)(C)Cc1ccccc1`, the Potency result in experiment [1], in [2], in experiment [3], in [4], in [5] and in [13] was “inactive” throughout. Further, the Potency result in experiment [6], in experiment [7], in [14], in experiment [15], in [16] and in [9] was “inactive” each time. Also, the Potency result in experiment [10], in [17], in [11], in experiment [12] and in experiment [18] was “inactive” in each case. Besides, in [19], the Potency was 3.07 µM (active) and 5.49 µM (active).

Source of the values: PubChem BioAssay (Tox21).
